Bioassay records deposited in PubChem BioAssay by DiRusso Lab, Biochemistry Department, University of Nebraska.
Algae TAG accum: increases triacylglycerol in Chlamydomonas reinhardtii | 44,000 tested, 0.84% active | calls only at 10 µM (by protocol) | Chlamydomonas reinhardtii TAG, Nile Red fluorescence, 72 h; call rule not given here;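 note: hits raise Nile Red signal meaning more stored TAG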
* = called active by the depositor; i = inactive; + = active, no number. The full list was thinned out, with hits kept by preference.

SMILES	Algae TAG accum
COc1ccc(S(=O)(=O)N(CC(=O)N2CCCC2)c2cc(C)cc(C)c2)cc1OC	i
Cc1cc(NCc2ccccc2)nc(N2CCOCC2)n1	+
O=C(Nc1cccc(NC(=O)c2ccccc2Cl)c1)c1ccc([N+](=O)[O-])cc1	i
COc1cccc(CN2CCN(Cc3cc(OC)c(OC)c(OC)c3)CC2)c1OC	i
CC1(C)CC(=O)C2=C(C1)Nc1ccccc1NC2c1ccc(-c2ccc([N+](=O)[O-])cc2)o1 (configuration not stated)	i
Cc1ccc(S(=O)(=O)Nc2ccc(NC(=O)Nc3ccccc3)cc2)cc1	i
O=C1c2ccc(Oc3ccc4c(c3)C(=O)N(c3nccs3)C4=O)cc2C(=O)N1c1nccs1	i
CCN1CCN(C(=O)c2ccc(Cl)cc2[N+](=O)[O-])CC1	i
O=C(NCCC1=CCCCC1)C1CCN(S(=O)(=O)c2ccc(F)cc2)CC1	i
Cc1ccc(CN2CCCC(CO)C2)cc1 (configuration not stated)	+
COc1ccccc1NC(=O)CN(c1ccccc1Cl)S(=O)(=O)c1ccc(C)cc1	i
COc1ccc(NC(=O)CCN2CCN(C)CC2)cc1	i
CC(C)c1ccccc1NC(=O)c1ccccc1N	i
Fc1ccc(N2CCN(Cc3ccsc3)CC2)cc1	+
COc1ccc(CNCc2ccc(C)cc2)c(OC)c1	+
CCOc1ccc(N(CC(=O)N2CCN(C)CC2)S(C)(=O)=O)cc1	i
C=CCc1cc(C)ccc1OCCOCCN1CCOCC1	i
O=[N+]([O-])c1ccc(OCC(O)CN(C2CCCCC2)C2CCCCC2)cc1 (configuration not stated)	i
Cc1ccc(OCCCCN2CCOCC2)c(Br)c1	i
O=C(O)c1ccc(CN2CCN(c3ccc([N+](=O)[O-])cc3)CC2)cc1	i
CCOc1ccc(OCCOCCN2CCCC2)cc1	i
Cn1c(-c2nonc2NC(=O)c2ccccc2F)nc2ccccc21	i
CC(=O)Nc1ccccc1OC(=O)Oc1ccccc1	i
Cc1ccc2nc(NC(=O)NC3CCCCC3)sc2c1	i
OCCN1CCN(C2C3CC4CC(C3)CC2C4)CC1 (configuration not stated)	+
SMILES	Algae TAG accum
COc1cc(C)c(CN2CCCN(C)CC2)cc1C	+
COc1ccc(S(=O)(=O)NCCCNc2ccc([N+](=O)[O-])cc2Cl)cc1F	i
C=CCn1c(SCC(=O)N2CCc3ccccc32)nc2sc(C)cc2c1=O	i
CC1CCCCC1NCc1ccc([N+](=O)[O-])cc1 (configuration not stated)	i
Fc1ccc(C2=CSC3=NCCN23)cc1	i
O=C(Nc1ccc(S(=O)(=O)N2CCCC2)cc1)c1ccc(Cl)cc1Cl	+
COc1cccc(CN2CCN(C(=O)C(c3ccccc3)c3ccccc3)CC2)c1OC	i
CN1CCCN(Cc2cccc(Oc3ccccc3)c2)CC1	+
Clc1ccc(OCCn2ccnc2)c(Br)c1	i
O=C(CSc1nc(O)cc(=O)[nH]1)c1ccc(O)cc1O	i
Fc1ccccc1N1CCN(C2Cc3ccccc3C2)CC1	i
COc1cc(C(=O)CC2(O)C(=O)Nc3ccccc32)cc(OC)c1OC (configuration not stated)	i
COc1ccccc1NC(=O)N1CCN(c2ccccn2)CC1	+
Cc1cccc(OCC(=O)Nc2cccc3c2CCCC3)c1	i
O=C(Nc1ccc2c(c1)OCO2)c1c(F)c(F)c(F)c(F)c1F	+
CCN(CC)c1ccc(CN2CCSCC2)cc1	i
CCN(CC)CCN1C(=O)C(O)=C(C(=O)c2ccco2)C1c1cccs1 (configuration not stated)	i
COc1ccc(N2CCN(C(=O)c3ccc(CN(c4ccccc4)S(C)(=O)=O)cc3)CC2)cc1	i
CCc1ccc(OCC(=O)Nc2ccccc2-c2ccccc2)cc1	i
CCCN(CCO)Cc1c(F)cccc1Cl	i
c1cc2c(cc1CNC1CCCCC1)OCO2	i
CCCOc1ccc(-c2cn(CC(=O)NN)cn2)cc1	i
Cc1ccc(OCCCN2CCCC2)c([N+](=O)[O-])c1	i
CN(C)C(=O)CSc1nnc(-c2ccc(Cl)cc2Cl)n1N	i
CC(C)c1ccc(OCCOCCN2CCN(C)CC2)cc1	i
SMILES	Algae TAG accum
CS(=O)(=O)N(Cc1ccccc1)c1ccccc1C(=O)NCCSc1ccc(Cl)cc1	i
Cc1c(Cl)ccc(S(=O)(=O)NCCN2CCOCC2)c1Cl	i
COc1ccc(CCNC(=O)CCC2CCCCC2)cc1OC	i
O=[N+]([O-])c1ccc(CN2CCN(C3CCCC3)CC2)cc1	+
O=[N+]([O-])c1ccc(CN2CCN(C3CCCCC3)CC2)cc1	i
C/C=C(\C)CN1CCN(c2cc(C)ccc2C)CC1	i
COc1cc(OC)cc(C(=O)N2CCN(c3ccccn3)CC2)c1	i
Cc1oc2ccc(O)cc2c1[N+](=O)[O-]	i
CC1CCCC(NC2CCN(Cc3ccccc3)CC2)C1 (configuration not stated)	i
CN(C)c1ccc(/C=C/C(=O)c2cccs2)cc1	i
O=C(NC1CCCCCC1)c1cccc([N+](=O)[O-])c1	i
CS(=O)(=O)N(Cc1ccccc1Cl)c1ccc(C(=O)Nc2cccnc2)cc1	i
O=C(CSc1nc(O)cc(=O)n1-c1ccccc1)NC(c1ccccc1)c1ccccc1	i
O=C(Nc1ccccc1C(=O)NCCN1CCOCC1)c1ccc(F)cc1	i
Cc1cc(Cl)cc(C)c1OCCn1ccnc1	+
Cc1cc(-n2nc(C)cc2C)nc(N)n1	i
CN1CCCN(Cc2cccc(Br)c2)CC1	i
CCOc1ccccc1N(CC(N)=O)S(=O)(=O)c1ccc(C)cc1	i
O=S(=O)(c1ccc(Br)cc1)N1CCN(c2ncccn2)CC1	i
O=c1c2c3c(sc2nc(SCc2ccncc2)n1-c1ccccc1)CCCC3	i
CC1=NN(c2cc(Cl)ccc2Cl)C(=O)C1	i
O=[N+]([O-])c1cccc(Cl)c1N1CCN(CCO)CC1	i
N#Cc1c(-n2ncnc2-c2ccc(F)cc2)sc2c1CCCC2	i
O=[N+]([O-])c1ccc(CN2CCN(c3ncccn3)CC2)cc1	i
CCN1CCN(C2CCCC(C)C2)CC1 (configuration not stated)	i
SMILES	Algae TAG accum
NC(=O)c1ccc(NC(=O)CC2CCCCC2)cc1	i
C/C(=C\c1ccccc1)CN1CCOCC1	i
CCOc1ccc(CN2CCN(c3ccc([N+](=O)[O-])cc3)CC2)cc1	+
Cc1ccc(NC(=O)C2C3C=CC(C3)C2C(=O)O)c(Br)c1 (configuration not stated)	i
COc1ccc(NC(=O)c2cccc(Cl)c2)c(OC)c1	i
O=C(c1ccc(F)cc1)N1CCN(Cc2ccc([N+](=O)[O-])cc2)CC1	i
COc1ccc(OC)c(CN2CCN(Cc3ccc([N+](=O)[O-])cc3)CC2)c1	+
CC1CCN(S(=O)(=O)c2cc(C(=O)Nc3ccccc3)c(Cl)cc2Cl)CC1	i
O=C(c1cccc(Br)c1)N1CCN(c2ccc([N+](=O)[O-])c(N3CCOCC3)c2)CC1	i
Cc1ccc(C)c(N2CCN(C3CCc4ccccc4C3)CC2)c1 (configuration not stated)	+
COc1ccccc1N1CCN(C2CCC(C)CC2)CC1 (configuration not stated)	i
O=C(Nc1ccc(Cc2ccncc2)cc1)c1ccc([N+](=O)[O-])cc1Cl	+
C=CCc1cc(OC)ccc1OCCOCCn1ccnc1	+
O=[N+]([O-])c1ccc(N2CCN(Cc3ccncc3)CC2)cc1	i
Cc1ccc(OCCCN2CCOCC2)c(C)c1	+
